# Reference: PubChem BioAssay (Tox21)
# Inconclusive results are not listed. Where a call stands in place of a potency, no number is given. Values without a mark were called inactive. Activity calls are given as the source filed them. Calls come from the whole dose curve.
# Assay: cAMP Responsive Elements (CRE) small molecule agonists, cell-based qHTS assay (AID 1963590)
# Settings: CRE-bla HEK293T, beta-lactamase FRET ratio, 3 h; series mostly up to 92.4 µM
# Source text: U.S. Tox21 Program National Center for Advancing Translational Sciences [NCATS] Division of Preclinical Innovation [DPI] U.S. Environmental Protection Agency [EPA] National Institutes of Environmental Health Sciences [NIEHS] National Toxicology Program [NTP] U.S. Food and Drug Administration [FDA] Tox21 Assay Overview: CREB (cyclic-AMP Responsive Element Binding Protein) is a cellular transcription factor. It binds to certain DNA sequences called cAMP Responsive Elements (CRE) and regulates the transcription of the genes. […] This cell line can be used to find agonists/antagonists of the cyclic AMP signaling pathway. The activation of the report gene under culture conditions can be detected by fluorescence intensity. This cell line has been used to screen the Tox21 10K compound library to identify agonists that induce oxidative stress.
# Tox21 Assay Protocol Summary: CRE-bla Hek 293T cells were suspended in assay medium (DMEM containing 10% dialyzed FBS, 0.1 mM NEAA, 1 mM sodium pyruvate and 25 mM HEPES) and dispensed at 2,000 cells/5 uL /well into 1536-well black wall/clear bottom plates using a Multidrop Combi (ThermoFisher Scientific, Waltham, MA) dispenser. After the assay plates were incubated at 37 C/5% CO2 for 18 hrs, 23 nL of compounds dissolved in DMSO, positive controls or DMSO only was transferred to the assay plate by a pintool workstation (Kalypsys, San Diego, CA). After the plates were incubated at 37 C/5% CO2 for 3 hrs, 1 uL of LiveBLAzer B/G FRET substrate (Invitrogen, Carlsbad, CA) was added to each well using Bioraptr Flying Reagent Dispenser (FRD, Aurora Discovery, San Diego, CA). The plates were incubated at room temperature for 2 h.
SMILES,Potency,activation
FC(F)(F)c1ccccc1-n1ccnc1,inactive,–
NC(=O)c1cccc([N+](=O)[O-])c1,inactive,–
CCC(C)=O,inactive,–
CC(C)C1CCC(O)CC1 (stereo not given),inactive,–
CCCOC(C)=O,inactive,–
CCOC(=S)SSC(=S)OCC,inactive,–
NS(=O)(=O)c1ccccc1OC(F)(F)F,inactive,–
NS(=O)(=O)c1cc2c(cc1Cl)NC(C1CC3C=CC1C3)NS2(=O)=O (stereo not given),inactive,–
O=C(Oc1ccccc1)c1ccccc1,inactive,–
C=CCCCCCCCCO,inactive,–
CCC(=O)CC,inactive,–
COC(=O)c1sccc1S(N)(=O)=O,inactive,–
O=S(=O)(Oc1ccc(Cl)cc1Cl)c1ccccc1,inactive,–
CN1CCCC1,inactive,–
CCCCC(CC)COC(C)=O (stereo not given),inactive,–
CC(C)OC(=O)CCCCC(=O)OC(C)C,inactive,–
CN1Cc2c(N)cccc2C(c2ccccc2)C1 (stereo not given),inactive,–
Cc1ccc(-c2ccccc2)cc1,inactive,–
c1ccc2c(c1)Oc1ccccc1S2,inactive,–
C=CCCCCCCCCC(=O)OCCCC,inactive,–

SMILES,Potency,activation
CC(COCC(C)OC(=O)c1ccccc1)OC(=O)c1ccccc1 (stereo not given),inactive,–
CC1(C)C(O)C(C)(C)C1O (stereo not given),inactive,–
CC(CN1c2ccccc2Sc2ccccc21)N(C)C (stereo not given),inactive,–
CCCOCCC,inactive,–
CCC(C)NC(N)=O (stereo not given),inactive,–
CC1CNCC(C)O1 (stereo not given),inactive,–
CC1(C)[C@H](C(=O)OCc2cccc(Oc3ccccc3)c2)[C@@H]1C=C(Cl)Cl,inactive,–
Cc1cc(CCC(=O)OCCOCCOCCOC(=O)CCc2cc(C)c(O)c(C(C)(C)C)c2)cc(C(C)(C)C)c1O,inactive,–
CC(C)(C)CC(C)(C)c1ccc(Nc2ccc(C(C)(C)CC(C)(C)C)cc2)cc1,–,-1.83% [at 8.39 µM]
CC(C)=CCC/C(C)=C/C(=O)O,inactive,–
CCC(N)(CO)CO,inactive,–
CCCCc1ncc(/C=C(\Cc2cccs2)C(=O)O)n1Cc1ccc(C(=O)O)cc1,inactive,–
C=CC(=O)OCCN(CC)CC,inactive,–
C1CCSC1,inactive,–
CC(C)(O)C(=O)O,inactive,–
Cc1ccccc1OCC1CO1 (stereo not given),inactive,–
OCCC(F)(F)C(F)(F)C(F)(F)C(F)(F)C(F)(F)C(F)(F)F,inactive,–
O=C(O)C(S)C(S)C(=O)O (stereo not given),inactive,–
CC(=O)CC/C=C(\C)CC/C=C(\C)CC/C=C(\C)CCC=C(C)C,inactive,–
O=[N+]([O-])c1ccc(CCO)cc1,inactive,–
